The results in this text go back to PubChem BioAssay (EPA / NIEHS).

Values joined by “and” are separate entries in the source; they are usually repeats but may differ in a detail not shown here. Equal entries are not always repeated. Records with an inconclusive call do not appear. Some compounds were tested as several samples or in several runs, with calls that do not always agree. Active and inactive are the calls of the source. Rule for the calls: active = hit-call score of the fitted dose curve at least 0.9, where 1 is the maximum; inconclusive = response in the unintended direction; inactive = score below 0.9.

Chain of human Phosphoinositide 3-kinase alpha (PI3Ka), PIK3CA (gene 5290) (P42336 whole entry, looked up): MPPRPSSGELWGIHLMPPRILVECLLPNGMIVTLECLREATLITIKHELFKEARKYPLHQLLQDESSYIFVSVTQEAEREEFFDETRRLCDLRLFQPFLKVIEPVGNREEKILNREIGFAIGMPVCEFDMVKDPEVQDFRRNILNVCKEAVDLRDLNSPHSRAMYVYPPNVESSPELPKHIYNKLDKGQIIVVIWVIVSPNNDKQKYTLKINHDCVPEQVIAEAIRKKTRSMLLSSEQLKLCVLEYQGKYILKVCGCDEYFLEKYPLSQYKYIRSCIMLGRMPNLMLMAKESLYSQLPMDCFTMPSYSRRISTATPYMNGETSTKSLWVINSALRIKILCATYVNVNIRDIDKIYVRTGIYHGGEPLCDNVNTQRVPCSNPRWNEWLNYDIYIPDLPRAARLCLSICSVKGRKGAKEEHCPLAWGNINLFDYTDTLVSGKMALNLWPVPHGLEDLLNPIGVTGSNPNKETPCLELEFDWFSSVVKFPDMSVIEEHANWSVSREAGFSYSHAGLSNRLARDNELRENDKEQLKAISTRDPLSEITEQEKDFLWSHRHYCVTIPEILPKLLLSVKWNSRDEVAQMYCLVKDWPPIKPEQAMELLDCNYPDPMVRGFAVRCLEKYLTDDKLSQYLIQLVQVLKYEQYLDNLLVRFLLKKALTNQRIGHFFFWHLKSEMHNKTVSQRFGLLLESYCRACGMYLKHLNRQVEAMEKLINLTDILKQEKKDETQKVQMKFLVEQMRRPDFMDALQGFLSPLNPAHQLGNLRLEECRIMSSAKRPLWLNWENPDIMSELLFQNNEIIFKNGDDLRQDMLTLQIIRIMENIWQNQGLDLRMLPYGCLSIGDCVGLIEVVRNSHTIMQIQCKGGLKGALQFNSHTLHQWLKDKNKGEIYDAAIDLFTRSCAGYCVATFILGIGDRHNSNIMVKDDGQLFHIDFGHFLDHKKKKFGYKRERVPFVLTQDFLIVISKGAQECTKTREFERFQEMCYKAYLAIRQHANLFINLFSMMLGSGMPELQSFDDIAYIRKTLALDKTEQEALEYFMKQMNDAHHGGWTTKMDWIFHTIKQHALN

The first assay deals with human Phosphodiesterase 5 (PDE5), PDE5A (gene 8654) (UniProt O76074). Description: NVS_ENZ_hPDE5: NovaScreen (NVS) Enzymatic Assay for human Phosphodiesterase 5 (PDE5) (AID 2283194). The method, boiled down: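 Recombinant human PDE5 with specific substrate, read 1 h after dosing by fluorescence with electrophoretic mobility-shift separation of substrate and product. Initial single-concentration duplicate screen at 25 uM, actives followed in concentration series; loss of activity versus DMSO.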
`CCNc1nc(Cl)nc(NC(C)(C)C#N)n1`: the AC50 is 13.6 µM (active).
Regarding `CC[C@H](C)[C@H]1O[C@]2(C=C[C@@H]1C)C[C@@H]1C[C@@H](C/C=C(\C)[C@@H](O[C@H]3C[C@H](OC)[C@@H](O[C@H]4C[C@H](OC)[C@@H](NC)[C@H](C)O4)[C@H](C)O3)[C@@H](C)/C=C/C=C3\CO[C@@H]4[C@H](O)C(C)=C[C@@H](C(=O)O1)[C@]34O)O2`, the AC50 was 39.3 µM (active).
On to `CN(C)[C@@H]1C(=O)C(C(N)=O)=C(O)[C@@]2(O)C(=O)C3=C(O)c4c(O)cccc4[C@@](C)(O)[C@H]3[C@H](O)[C@@H]12`, for which the AC50 is 6.97 µM (active).
Consider `CSc1nc(NC(C)C)nc(NC(C)C)n1`, for which the AC50 is 5.79 µM (active).
On to `C[Si](Cn1cncn1)(c1ccc(F)cc1)c1ccc(F)cc1`, for which the result was inactive.

The next assay has as its target human Phosphoinositide 3-kinase alpha (PI3Ka), PIK3CA (gene 5290) (UniProt P42336). Description: NVS_ENZ_hPI3Ka: NovaScreen (NVS) Enzymatic Assay for human Phosphoinositide 3-kinase alpha (PI3Ka) (AID 2283196). The method, boiled down: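 Duplicate single-point screen (25 uM), then singleton dose-response (max 50 uM) for compounds meeting the threshold. Cell-free kinase reaction, 1 h; fluorescent mobility-shift readout.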
Consider `CNC(=O)ON=C(C)SC`, for which the result was inactive.
As for `CC[C@H](C)[C@H]1O[C@]2(C=C[C@@H]1C)C[C@@H]1C[C@@H](C/C=C(\C)[C@@H](O[C@H]3C[C@H](OC)[C@@H](O[C@H]4C[C@H](OC)[C@@H](NC)[C@H](C)O4)[C@H](C)O3)[C@@H](C)/C=C/C=C3\CO[C@@H]4[C@H](O)C(C)=C[C@@H](C(=O)O1)[C@]34O)O2`, the AC50 was 7.94 µM (active).
With `CN(C)[C@@H]1C(=O)C(C(N)=O)=C(O)[C@@]2(O)C(=O)C3=C(O)c4c(O)cccc4[C@@](C)(O)[C@H]3[C@H](O)[C@@H]12`, the AC50 was 4.72 µM (active) and 4.22 µM (active) and 15.1 µM (active); the call was inactive.
In the case of `CC(C)=CC1C(C(=O)OCN2C(=O)C3=C(CCCC3)C2=O)C1(C)C` (configuration not stated), the compound was called inactive.
Turning to `O=[N+]([O-])c1cc(C(F)(F)F)c(Cl)c([N+](=O)[O-])c1Nc1ncc(C(F)(F)F)cc1Cl`, the call was inactive.
Still for that read-out and setting: for `Cc1ccn2nc(S(=O)(=O)Nc3c(F)cccc3F)nc2n1` the value was “inactive”; for `CC1(C(=O)Nc2ccc(O)c(Cl)c2Cl)CCCCC1`, “inactive”.

The target in a further assay is PPP2CA (gene 5515) (UniProt P67775). Nature of the assay: NVS_ENZ_hPPP2CA: NovaScreen (NVS) Enzymatic Assay for human Protein Phosphatase 2 Aatalytic subunit Alpha (PPP2CA) (AID 2283199). On the procedure: NVS_ENZ_hPPP2CA is a biochemical, single-readout assay that uses extracted gene-proteins in a cell-free assay. Measurements were taken 1.33 hours after chemical dosing in a 384-well plate.NVS_ENZ_hPPP2CA is one of one assay component(s) measured or calculated from the NVS_ENZ_hPPP2CA assay. It is designed to make measurements of enzyme activity, a form of enzyme reporter, as detected with fluorescence intensity signals by Fluorescence and electrophoretic mobility shift technology.Data from the assay component NVS_ENZ_hPPP2CA was analyzed into 1 assay endpoint. This assay endpoint, NVS_ENZ_hPPP2CA, was analyzed in the positive analysis fitting direction relative to DMSO as the negative control and baseline of activity. Using a type of enzyme reporter, loss-of-signal activity can be used to understand changes in the enzymatic activity as they relate to the gene PPP2CA. Furthermore, this assay endpoint can be referred to as a primary readout, because this assay has produced multiple assay endpoints where this one serves a enzymatic activity function. To generalize the intended target to other relatable targets, this assay endpoint is annotated to the phosphatase intended target family, where the subfamily is serine/threonine phosphatase.
Chain of PPP2CA (gene 5515) (P67775 whole entry, looked up): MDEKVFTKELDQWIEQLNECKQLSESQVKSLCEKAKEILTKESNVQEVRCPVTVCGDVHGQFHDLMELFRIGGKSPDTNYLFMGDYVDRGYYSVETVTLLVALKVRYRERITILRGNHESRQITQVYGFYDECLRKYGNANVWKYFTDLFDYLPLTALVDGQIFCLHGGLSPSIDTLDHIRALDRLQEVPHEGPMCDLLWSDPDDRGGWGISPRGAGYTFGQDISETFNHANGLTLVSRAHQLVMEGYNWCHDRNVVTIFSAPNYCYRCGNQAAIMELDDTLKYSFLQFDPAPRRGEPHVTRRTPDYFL
Binding assays used specific radioligands (tritiated, iodinated) with non-radioactive competitive displacement ligands in agonist or antagonist protocols (as indicated) and various reference compounds and inhibitors to titrate specific binding to receptors and transporters. Most enzyme assays (CYPs, kinases, phosphatases, proteases, HDACs) used recombinant protein and specific substrates (fluorescence mostly, some colorimetric and radioactive) and inhibitors, followed by a biochemical separation of substrate and product. All assays for the biochemical HTS were initially run in duplicate at a single concentration (10 uM for CYP450 assays and 25 uM for all others). Assay-chemical combinations meeting a pre-defined threshold (e.g., 30% inhibition and other criteria defined below) were then run in singleton concentration-response format with maximum concentration of 20 uM for CYPs and 50 uM for all others. Each assay was run with positive and negative controls, and concurrent controls on every plate. The follow-up (secondary) screen tested active chemical-pairs in concentration series, as well as a few additional assays not tested in the primary screen, some selected negative inactives, and several cases re-run in the concentration series for confirmatory purposes.
`CC[C@H](C)[C@H]1O[C@]2(C=C[C@@H]1C)C[C@@H]1C[C@@H](C/C=C(\C)[C@@H](O[C@H]3C[C@H](OC)[C@@H](O[C@H]4C[C@H](OC)[C@@H](NC)[C@H](C)O4)[C@H](C)O3)[C@@H](C)/C=C/C=C3\CO[C@@H]4[C@H](O)C(C)=C[C@@H](C(=O)O1)[C@]34O)O2`: the half-maximal activity concentration (AC50) was 16.8 µM (active).
For the compound `CN(C)[C@@H]1C(=O)C(C(N)=O)=C(O)[C@@]2(O)C(=O)C3=C(O)c4c(O)cccc4[C@@](C)(O)[C@H]3[C@H](O)[C@@H]12`, the AC50 was 23.1 µM (active).
`CCOP(=S)(Oc1cnc(C(C)(C)C)nc1)OC(C)C` (configuration not stated): the outcome was inactive.
For `CCC(=O)Nc1ccc(Cl)c(Cl)c1`, the outcome was inactive.
